# Results taken from the supplement of paper PMC8728848.
# Shown is part of a subset that was picked to be rich in the strongest signals.
# B1: CML1 (Coprinopsis cinerea) (protein)
# chain: MAIFHTGSELFIITRGPGKLTLLTWGGLNNLRSVIGAIPTENTGVTKWAVSFSHNYTRFSFIWEGQGEACYQIGNGLTRSPVGRSWSSSSTIHWGSSTVITEDVTSVVPGAVNRDKVTTAYALPDNL
# Assays:
# Experiment in all cases: glycan array binding signal (z-score within array); higher = stronger binding
# Settings in all cases: glycan notation: IUPAC condensed, linker removed
# [1] = target: GlcNAc(b1-3)Gal(b1-4)GlcNAc
# Method in brief: (§1)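 The binding signal is a Z-score computed within each array. Data were drawn from 3228 arrays in the Consortium for Functional Glycomics database, restricted to those with a known protein sequence. Scores were averaged over arrays of the same protein sequence at different concentrations or buffers, and over linkers, and negative values can be taken as non-binding.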
# [2] = target: GlcNAc(b1-3)[GlcNAc(b1-6)]GalNAc
# Method in brief: as §1
# [3] = target: Kdn(a2-3)Gal(b1-3)GlcNAc
# Method in brief: as §1
# [4] = target: Man(a1-2)Man(a1-3)Man
# Method in brief: as §1
# [5] = target: Neu5Ac(a2-3)Gal(b1-3)GalNAc(b1-3)Gal(a1-4)Gal(b1-4)Glc
# Method in brief: as §1
# [6] = target: Neu5Ac(a2-3)Gal(b1-3)GlcNAc(b1-2)Man(a1-3)[Neu5Ac(a2-3)Gal(b1-3)GlcNAc(b1-2)Man(a1-6)]Man(b1-4)GlcNAc(b1-4)GlcNAc
# Method in brief: as §1
# [7] = target: Neu5Ac(a2-3)Gal(b1-3)[Fuc(a1-4)]GlcNAc
# Method in brief: as §1
# [8] = target: Neu5Ac(a2-3)Gal(b1-4)GlcNAc(b1-2)[Neu5Ac(a2-3)Gal(b1-4)GlcNAc(b1-4)]Man(a1-3)[GlcNAc(b1-4)][Neu5Ac(a2-3)Gal(b1-4)GlcNAc(b1-4)Man(a1-6)]Man(b1-4)GlcNAc(b1-4)GlcNAc
# Method in brief: as §1
# [9] = target: Neu5Ac(a2-3)Gal(b1-4)GlcNAc(b1-3)Gal
# Method in brief: as §1
# [10] = target: Neu5Ac(a2-3)Gal(b1-4)GlcNAc(b1-3)Gal(b1-4)GlcNAc(b1-2)Man(a1-3)[Neu5Ac(a2-3)Gal(b1-4)GlcNAc(b1-3)Gal(b1-4)GlcNAc(b1-2)Man(a1-6)]Man(b1-4)GlcNAc(b1-4)GlcNAc
# Method in brief: as §1
# [11] = target: Neu5Ac(a2-3)Gal(b1-4)GlcNAc(b1-3)Gal(b1-4)GlcNAc(b1-3)GalNAc
# Method in brief: as §1
# [12] = target: Neu5Ac(a2-3)Gal(b1-4)GlcNAc(b1-3)Gal(b1-4)[Fuc(a1-3)]GlcNAc
# Method in brief: as §1
# [13] = target: Neu5Ac(a2-3)Gal(b1-4)[Fuc(a1-3)]GlcNAc(b1-3)Gal
# Method in brief: as §1
# [14] = target: Neu5Ac(a2-3)Gal(b1-4)[Fuc(a1-3)]GlcNAc(b1-3)Gal(b1-4)GlcNAc
# Method in brief: as §1
# [15] = target: Neu5Ac(a2-3)Gal(b1-4)[Fuc(a1-3)]GlcNAc6S
# Method in brief: as §1
# [16] = target: Neu5Ac(a2-3)Gal6S(b1-4)GlcNAc
# Method in brief: as §1
# [17] = target: Neu5Ac(a2-3)Gal6S(b1-4)[Fuc(a1-3)]GlcNAc
# Method in brief: as §1
# [18] = target: Neu5Ac(a2-3)[GalNAc(b1-4)]Gal(b1-4)GlcNAc
# Method in brief: as §1
# [19] = target: Neu5Ac(a2-6)Gal(b1-4)GlcNAc
# Method in brief: as §1
# [20] = target: Neu5Ac(a2-6)Gal(b1-4)GlcNAc(b1-2)[Neu5Ac(a2-6)Gal(b1-4)GlcNAc(b1-4)]Man(a1-3)[GlcNAc(b1-4)][Neu5Ac(a2-6)Gal(b1-4)GlcNAc(b1-2)[Neu5Ac(a2-6)Gal(b1-4)GlcNAc(b1-6)]Man(a1-6)]Man(b1-4)GlcNAc(b1-4)GlcNAc
# Method in brief: as §1
# [21] = target: Neu5Ac(a2-6)Gal(b1-4)GlcNAc(b1-3)Gal(b1-3)GlcNAc
# Method in brief: as §1
# [22] = target: Neu5Ac(a2-6)Gal(b1-4)GlcNAc(b1-6)[Gal(b1-3)GlcNAc(b1-3)]Gal(b1-4)Glc
# Method in brief: as §1
# [23] = target: Neu5Ac(a2-6)Gal(b1-4)GlcNAc6S
# Method in brief: as §1
# [24] = target: Neu5Ac(a2-6)GalNAc
# Method in brief: as §1
# [25] = target: Neu5Ac9Ac(a2-3)Gal(b1-4)GlcNAc
# Method in brief: as §1
# [26] = target: Neu5Gc(b2-6)Gal(b1-4)GlcNAc
# Method in brief: as §1
binder,measurement,setting,value
B1,glycan array binding signal (z-score),[1],-0.329
same,glycan array binding signal (z-score),[2],-0.329
same,glycan array binding signal (z-score),[3],-0.319
same,glycan array binding signal (z-score),[4],-0.348
same,glycan array binding signal (z-score),[5],-0.333
same,glycan array binding signal (z-score),[6],-0.355
same,glycan array binding signal (z-score),[7],4.64
same,glycan array binding signal (z-score),[8],-0.332
same,glycan array binding signal (z-score),[9],-0.3
same,glycan array binding signal (z-score),[10],-0.331
same,glycan array binding signal (z-score),[11],-0.342
same,glycan array binding signal (z-score),[12],-0.341
same,glycan array binding signal (z-score),[13],4.46
same,glycan array binding signal (z-score),[14],2.41
same,glycan array binding signal (z-score),[15],4.04
same,glycan array binding signal (z-score),[16],6.01
same,glycan array binding signal (z-score),[17],3.49
same,glycan array binding signal (z-score),[18],-0.353
same,glycan array binding signal (z-score),[19],-0.352
same,glycan array binding signal (z-score),[20],-0.321
same,glycan array binding signal (z-score),[21],-0.35
same,glycan array binding signal (z-score),[22],-0.355
same,glycan array binding signal (z-score),[23],-0.334
same,glycan array binding signal (z-score),[24],-0.331
same,glycan array binding signal (z-score),[25],-0.348
same,glycan array binding signal (z-score),[26],-0.339
